Rows were chosen to be rich in hits. Some 4.7% of all compounds tested hit in one or more screens of this group.
D1 antagonist = human D1 dopamine receptor antagonism; activity change, negative = inhibition, % at 10 µM; HEK293 TREx D1 cells, calcium flux, dopamine EC80; active compounds read low; actives 3.2% (n = 360,000); P21728; in the data active = activity change below about -30%; note: % is set by controls: 0 for no effect and ±100 for the full control effect
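Using tetracycline-induced force-coupled D1 Hek293 cells and a calcium dye, signals were followed for 180 s after compound, then for 180 s after EC80 dopamine, to detect inhibitors.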
TRHR PAM = allosterically enhances the human TRH receptor. P34981. TRHR cells, fluo-8 calcium fluorescence, EC20 TRH enhancement. enhancement, % at 2 µM. actives 0.66% (n = 360,000). AID 493056; in the data active = enhancement above about 30%; note: 0% is about no effect
Target sequence (P34981 whole entry, looked up): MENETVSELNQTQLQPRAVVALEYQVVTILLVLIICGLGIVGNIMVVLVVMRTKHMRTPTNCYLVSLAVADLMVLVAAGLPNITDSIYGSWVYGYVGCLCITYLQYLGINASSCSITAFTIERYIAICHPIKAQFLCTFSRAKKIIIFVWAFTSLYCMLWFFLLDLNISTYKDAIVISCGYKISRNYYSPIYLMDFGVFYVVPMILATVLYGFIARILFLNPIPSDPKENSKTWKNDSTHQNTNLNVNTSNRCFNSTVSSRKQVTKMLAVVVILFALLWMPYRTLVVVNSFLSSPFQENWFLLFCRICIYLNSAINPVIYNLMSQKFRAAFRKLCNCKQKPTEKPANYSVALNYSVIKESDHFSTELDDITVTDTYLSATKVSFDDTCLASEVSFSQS
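Enhancer read-out: after compound pinning and an initial kinetic agonist-mode read, an EC20 of TRH (10 nM final) was injected and fluo-8 calcium signal (Ex 480/Em 530) followed at 1 s/cycle for 100 cycles in TRHR-expressing cells.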
D1 potentiator = potentiators of human D1 dopamine receptor; P21728; HEK293 TREx D1 cells, calcium flux, dopamine EC20 potentiation; potentiation, % at 10 µM; actives 0.036% (n = 360,000); AID 504651; in the data active = potentiation above about 30%; note: 0% is about no effect
D1 ag = human D1 receptor agonism | actives 1% (n = 360,000) | HEK293 T-REx D1 cells, calcium flux, agonist mode | activation, % at 2 µM | P21728; note: 0% is about no effect
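Tetracycline-induced HEK293 TREx D1 cells, force-coupled to calcium signalling, were dye-loaded with a no-wash calcium kit. Compound was pin-added after a 10 s baseline. Fluorescence was read kinetically at 1 cycle/s for 180 s, with calcium rises flagged as agonism.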
TRHR ag = TRH receptor (human) agonism; TRHR cells, calcium flux fluo-8, FDSS agonist mode; activation, % at 2 µM; actives 0.18% (n = 360,000); AID 493084; note: 0% is about no effect
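Steps: seed TRHR cells overnight; add fluo-8 no-wash Ca dye, RT 30 min–1.5 h; record 10 s baseline; pin-transfer compounds; monitor fluorescence 1 cycle/s for the agonist window. Calcium increases flag candidate agonists.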
* hit, by the source's call; . = no result shown; ! = a repeat was not active. Cut-off read from the data, not from the text of the source, unless noted: active = activation above about 30%; inactive = the rest.

SMILES | D1 antagonist | TRHR PAM | D1 potentiator | D1 ag | TRHR ag
N#CC1CC(c2ccccc2)Nc2cc(Cl)ccc2N1 (stereo not given) | -90* | 13 | -5 | 18 | 0
CCSc1nnc(-c2sc3nnc(-c4ccccc4)c(-c4ccccc4)c3c2N)o1 | -1 | 6 | 3 | 109* | 64*
CCCCn1c(C)cc2c(c1=O)C1O[C@](c3ccc(OC)cc3)(Cc3cc(OC)c(OC)cc31)O2 | 14 | 10 | -3 | 3 | 0
N#Cc1c(C(F)(F)F)cc(-c2cccs2)nc1SCC(=O)Nc1ccc(Cl)cc1 | 6 | -2 | 2 | 81* | 14
CCOC(=O)COc1ccc(-c2nnn(CC(=O)Nc3ccccc3)n2)cc1 | 9 | 1 | 0 | 1 | 0
CN1CCN(S(=O)(=O)c2ccc(NC(=O)COc3ccccc3Cl)cc2)CC1 | -53* | 5 | -9 | 8 | -2
COc1cc(-c2cc(-c3ccc(F)cc3)nc(N)c2C#N)ccc1O | -44* | 0 | -7 | 0 | 0
CC(=O)Nc1ccc(C(=S)NCC2(N(C)C)CCCCC2)cc1 | 5 | -11 | -7 | 12 | 3
Cc1ccc(C(=O)OCn2ncc(Cl)c(Cl)c2=O)cc1 | -48* | 7 | -8 | 13 | -1
CCOC(=O)c1ccc(NC(=S)N(CCCN2CCN(CC)CC2)Cc2cccs2)cc1 | -30 | 6 | -7 | 49* | 0
Cc1cccc(C(=O)NC(=S)Nc2ccccc2C(=O)O)c1 | 2 | -2 | 10 | 1 | 0
O=C(CN(Cc1ccc(Cl)cc1)C(=O)c1csnn1)NCc1ccccc1 | -2 | 7 | . | 5 | 0
COc1ccc(OC)c(CNC(=O)c2ccc(-c3nc(CSc4ccccc4)c(C)o3)cc2)c1 | -3 | 1 | 1 | 19 | -1
O=C(Nc1cccs1)Nc1cc(C(F)(F)F)ccc1Cl | -18 | -5 | -6 | 10 | 0
O=C(c1ccncc1)N1CCN(S(=O)(=O)c2ccc(F)cc2)CC1 | 7 | 1 | 0 | 1 | 0
CCCOc1ccc(/C=N/NC(=O)c2ccc3c(c2)OCO3)c(OCCC)c1 | -42* | -7 | . | 5 | 0
O=C(O)CSC1CC(=O)N(c2ccc(Cl)cc2)C1=O (stereo not given) | -1 | 3 | -3 | 2 | 0
Cc1ccc2c(c1)c1c(c(=O)n(Cc3ccccc3)c(=O)n1Cc1cccc(F)c1)n2C | 14 | -4 | -2 | -1 | 0
CCc1nc2nc(C)cc(Nc3ccc(OC)cc3)n2n1 | -6 | 7 | 2 | 0 | -1
CC(C(=O)NCCSCc1cccc(Cl)c1)N(c1ccccc1)S(C)(=O)=O (stereo not given) | -32*! | -1 | -7 | 16 | 0
CCC1CCCCN1C(=O)c1cc2c(=O)n3cccc(C)c3nc2s1 (stereo not given) | 5 | 39* | 5 | 0 | 0
COc1cccc(-c2c(C(=O)N/N=C/c3ccncc3)nnn2-c2nonc2N)c1 | 7 | 13 | -6 | 4 | 0
O=[N+]([O-])c1ccc(-c2nn(-c3ccccc3)cc2/C=N/n2c(-c3ccncc3)n[nH]c2=S)cc1 | -10 | 5 | 2 | 0 | 0
CN(c1ccc(C(=O)Nc2ccc(CC#N)cc2)cc1)S(C)(=O)=O | -34* | 3 | -3 | 3 | 1
COC(CNC(=O)[C@H](Cc1ccccc1)N1Cc2ccccc2C1=O)OC | -6 | 22 | 4 | 1 | -1
CC(C)OCCCn1c(=O)c2ccccc2n2c(-c3cc(Cl)ccc3O)nnc12 | -5 | 2 | 0 | 7 | 1
COc1ccccc1OCCNC(=O)c1cccc(S(=O)(=O)N2CCN(C)CC2)c1 | 6 | 1 | 5 | 1 | 0
Cc1ccc(CCNC(=O)CCS(=O)(=O)c2cc3c(cc2C)NC(=O)CO3)cc1 | -86*! | 3 | -1 | 0 | 0
COc1ccc(/C=N/Nc2ncnc3sc(C)c(C)c23)cc1 | -9 | 15 | -5 | 2 | 1
